Out of some 5,500 compounds screened, about 2,000 (36%) were called active. Another 18% or so got no clear call; they are omitted. No stated cut-off is given here; in the data, active means normalized growth mostly below about 0.91 (no sharp cut-off); inconclusive means no clear call, values can overlap the other calls; inactive means mostly above about 0.92. This is one part of the list.
Assay: chemical genetic growth profiling, strain panel (AID 1159580);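 further: tested at 20 µM; growth read once vehicle control cultures reached saturation at 30 °C; 1 = growth at the plate median or of vehicle wells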
Settings: S. cerevisiae deletion strains, growth OD

Measured: normalized growth

CCCOc1ccccc1-c1nc2n[nH]nc2c(=O)[nH]1
inactive: locus YAL013W, strain DEP1, stronger effect = lower value 0.99 | locus YAL021C, strain ccr4, stronger effect = lower value 0.965 | locus YAL026C, strain drs2, stronger effect = lower value 1.02 | locus YAL030W, strain snc1, stronger effect = lower value 0.995 | locus YAL040C, strain CLN3, stronger effect = lower value 1.05 | locus YBL061C, strain skt5, stronger effect = lower value 1 | locus YBR009C, strain hhf1, stronger effect = lower value 1.03 | locus YBR021W, strain FUR4, stronger effect = lower value 0.996 | locus YBR023C, strain chs3, stronger effect = lower value 1 | locus YBR171W, strain sec66, stronger effect = lower value 1.01 | locus YBR229C, strain ROT2, stronger effect = lower value 1 | locus YBR231C, strain swc5, stronger effect = lower value 1.02 | locus YBR279W, strain paf1, stronger effect = lower value 1.01 | locus YCL011C, strain gbp2, stronger effect = lower value 1.01 | locus YCL016C, strain dcc1, stronger effect = lower value 1.01 | locus YCL029C, strain bik1, stronger effect = lower value 1.01 | locus YCL061C, strain MRC1 (second series), stronger effect = lower value 0.993 | locus YCL061C, strain MRC1, stronger effect = lower value 1 | locus YCL069W, strain vba3, stronger effect = lower value 0.992 | locus YCR088W, strain abp1, stronger effect = lower value 1 | locus YDL005C, strain med2, stronger effect = lower value 1 | locus YDL035C, strain GPR1, stronger effect = lower value 1.02 | locus YDL040C, strain nat1, stronger effect = lower value 0.991 | locus YDL074C, strain BRE1, stronger effect = lower value 1.01 | locus YDL101C, strain DUN1, stronger effect = lower value 1.01 | locus YDL134C, strain PPH21, stronger effect = lower value 1.01 | locus YDL185W, strain tfp1, stronger effect = lower value 1.01 | locus YDL192W, strain arf1, stronger effect = lower value 1.01 | locus YDR001C, strain nth1, stronger effect = lower value 0.998 | locus YDR069C, strain doa4, stronger effect = lower value 1.02 | locus YDR101C, strain arx1, stronger effect = lower value 1 | locus YDR137W, strain rgp1, stronger effect = lower value 1 | locus YDR159W, strain sac3, stronger effect = lower value 1.03 | locus YDR162C, strain NBP2, stronger effect = lower value 1.01 | locus YDR195W, strain ref2 1.04 | locus YDR297W, strain sur2, stronger effect = lower value 1 | locus YDR318W, strain mcm21, stronger effect = lower value 1.01 | locus YDR334W, strain swr1, stronger effect = lower value 1.01 | locus YDR335W, strain msn5, stronger effect = lower value 1 | locus YDR363W, strain ESC2, stronger effect = lower value 0.985 | locus YDR388W, stronger effect = lower value 1.02 | locus YDR392W, strain spt3, stronger effect = lower value 0.956 | locus YDR502C, strain sam2, stronger effect = lower value 1.01 | locus YEL003W, strain gim4, stronger effect = lower value 1.01 | locus YEL037C, strain rad23, stronger effect = lower value 0.998 | locus YEL061C, strain CIN8 (second series), stronger effect = lower value 1 | locus YEL061C, strain CIN8, stronger effect = lower value 1.01 | locus YER002W, strain NOP16, stronger effect = lower value 1.01 | locus YER015W, strain faa2, stronger effect = lower value 1.01 | locus YER016W, strain bim1, stronger effect = lower value 1.01 | locus YER110C, stronger effect = lower value 1.01 | locus YER111C, strain swi4, stronger effect = lower value 1.01 | locus YER155C, strain BEM2 (second series), stronger effect = lower value 1.05 | locus YER155C, strain BEM2, stronger effect = lower value 1 | locus YER167W, strain BCK2, stronger effect = lower value 1.01 | locus YFR010W, strain ubp6, stronger effect = lower value 1.01 | locus YGL078C, strain dbp3, stronger effect = lower value 1.01 | locus YGL086W, strain mad1, stronger effect = lower value 1 | locus YGL167C, strain pmr1, stronger effect = lower value 1.01 | locus YGL173C, strain kem1, stronger effect = lower value 1.01 | locus YGL227W, strain vid30, stronger effect = lower value 1.01 | locus YGL240W, strain doc1, stronger effect = lower value 1.05 | locus YGL248W, strain PDE1, stronger effect = lower value 0.981 | locus YGL253W, strain hxk2, stronger effect = lower value 1.01 | locus YGR078C, strain PAC10, stronger effect = lower value 1.01 | locus YGR135W, strain pre9, stronger effect = lower value 1.01 | locus YGR229C, strain SMI1, stronger effect = lower value 1.01 | locus YGR252W, strain gcn5, stronger effect = lower value 1.03 | locus YHR013C, strain ard1, stronger effect = lower value 0.978 | locus YHR027C, strain rpn1, stronger effect = lower value 1 | locus YHR030C, strain SLT2, stronger effect = lower value 1 | locus YHR079C, strain IRE1 (second series), stronger effect = lower value 1.01 | locus YHR094C, strain hxt1, stronger effect = lower value 1.02 | locus YHR129C, strain ARP1, stronger effect = lower value 1 | locus YHR142W, strain chs7, stronger effect = lower value 0.953 | locus YHR200W, strain rpn10, stronger effect = lower value 1.01 | locus YIL066C, strain RNR3, stronger effect = lower value 1 | locus YIL073C, strain SPO22, stronger effect = lower value 1.08 | locus YIL125W, strain kgd1, stronger effect = lower value 1 | locus YIR030C, strain dcg1, stronger effect = lower value 1.01 | locus YJL092W, strain hpr5, stronger effect = lower value 1 | locus YJL095W, strain BCK1 (second series), stronger effect = lower value 1.01 | locus YJL095W, strain BCK1, stronger effect = lower value 0.994 | locus YJL115W, strain asf1, stronger effect = lower value 1 | locus YJL129C, strain trk1, stronger effect = lower value 0.992 | locus YJL134W, strain LCB3, stronger effect = lower value 1.01 | locus YJL154C, strain vps35, stronger effect = lower value 0.999 | locus YJL164C, strain tpk1, stronger effect = lower value 0.987 | locus YJL166W, strain qcr8, stronger effect = lower value 1.01 | locus YJL168C, strain set2, stronger effect = lower value 1.01

— PubChem BioAssay AID1159580 (chemical genetic matrix, 2015)
